Source: PubChem BioAssay (NCATS)
Inconclusive results are not listed. Entries that show only a call come without a potency. Activity calls are given as the source filed them. The call rests on the fitted dose curve; in most records, active means well fitted inhibition curve with a large enough effect; inconclusive means small, poorly fitted or top-dose-only effect, or effect the other way; inactive means flat fitted curve, though single readings scatter.

What follows are compounds tested against ATP-dependent 6-phosphofructokinase (Trypanosoma brucei brucei) (UniProt O15648) (assay: qHTS Assay to Find Inhibitors of T. brucei phosphofructokinase: hit validation (AID 492961)). Conditions: T. brucei PFK, ADP-Glo luminescence; series mostly up to 51.4 µM.
Method in brief: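 Percent activity derived from corrected luminescence, normalized between 0x and 1x enzyme controls, then fitted to concentration-response curves. Conditions: 1.25 nM PFK, 0.1 mM ATP, 0.5 mM F6P, 45 min RT.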
Potency means the concentration at half of the fitted maximal effect.

Sequence of ATP-dependent 6-phosphofructokinase (Trypanosoma brucei brucei) (O15648 whole entry, looked up): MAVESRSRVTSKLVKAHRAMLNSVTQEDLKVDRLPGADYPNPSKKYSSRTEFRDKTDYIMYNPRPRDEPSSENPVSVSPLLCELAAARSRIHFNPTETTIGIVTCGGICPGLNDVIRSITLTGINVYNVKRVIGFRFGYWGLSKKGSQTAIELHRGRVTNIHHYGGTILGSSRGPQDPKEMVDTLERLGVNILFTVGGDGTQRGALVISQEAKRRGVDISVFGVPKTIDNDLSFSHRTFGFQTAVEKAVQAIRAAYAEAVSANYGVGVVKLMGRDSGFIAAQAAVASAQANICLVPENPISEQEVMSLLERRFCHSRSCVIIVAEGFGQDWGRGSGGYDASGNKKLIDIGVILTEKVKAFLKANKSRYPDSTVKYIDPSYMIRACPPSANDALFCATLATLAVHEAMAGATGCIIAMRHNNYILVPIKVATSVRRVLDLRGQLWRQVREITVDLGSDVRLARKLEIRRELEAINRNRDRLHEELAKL

Structure (SMILES)	Potency
Cc1cccc(C)c1NC(=O)CN1CCCC1	inactive
COc1ccccc1N1CCN(CCCCNC(=O)c2ccc(-c3ccc(C(C)=O)cc3)cc2)CC1	inactive
C[N+]1(C)CCC(=C(c2ccccc2)c2ccccc2)CC1	inactive
CN(C)C(=O)Nc1ccc(Cl)c(Cl)c1	inactive
Cc1c[nH]c2ccccc12	inactive
CCC1Nc2cc(Cl)c(S(N)(=O)=O)cc2S(=O)(=O)N1 (stereo not given)	inactive
CN(C)CCOC(c1ccc(Cl)cc1)c1ccccn1 (stereo not given)	inactive
O=C(Nc1ccc([N+](=O)[O-])cc1)Nc1ccc([N+](=O)[O-])cc1	inactive
CCCCc1cc2ccccc2c(OCCN(C)C)n1	inactive
COc1ccc(C(=O)c2ccccc2O)c(O)c1	inactive
C#C[C@]1(O)CC[C@H]2[C@@H]3CCc4cc(OC)ccc4[C@H]3CC[C@@]21C	inactive
CN(C)CCN1C(=O)c2ccccc2N(C)c2ccccc21	inactive
CC(=O)OCC(=O)[C@H]1CC[C@H]2[C@@H]3CCC4=CC(=O)CC[C@]4(C)[C@H]3CC[C@]12C	inactive
O=C(O)C(Cc1cc(I)c(O)c(I)c1)c1ccccc1 (stereo not given)	inactive
CCN(CC)CCOc1ccccc1C(=O)CCc1ccccc1	inactive
O=C(c1ccc(F)cc1)C1CCN(CCn2c(=S)[nH]c3ccccc3c2=O)CC1	inactive
O=C(NC1CCN(CCc2c[nH]c3ccccc23)CC1)c1ccccc1	inactive
CN1CCc2cccc3c2[C@H]1Cc1ccc(O)c(O)c1-3	12.6 µM (active)
CC1(COc2ccc(CC3SC(=O)NC3=O)cc2)CCCCC1 (stereo not given)	inactive
COc1cc(C(=S)N2CCOCC2)ccc1O	inactive
